# HSP90 refold inh: inhibitors of HSP90 luciferase refolding in rabbit reticulocyte lysate; luciferase refolding luminescence, 3 h; inhibition, % at 5.6 µM; 0.91% of 290,000 active; AID 1789;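 active = inhibition above the screen-wide mean plus 3 SD, computed separately per campaign, cut at about 16% in these data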;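 also: inhibitors lower the luminescence because luciferase stays unfolded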
# TWEAK Fn14 block: blocks TWEAK-Fn14 interaction in a reporter cell assay | TWEAK-stimulated Fn14 reporter cells, luciferase luminescence, 8 h | inhibition, % at 10 µM | 2% of 360,000 active | AID 1159606; in the data active = inhibition above about 50%
# LGR2 antag: blocks bursicon-induced cAMP signaling via Drosophila LGR2. HEK293 LGR2, CRE-luciferase, bursicon-stimulated, 4 h. inhibition, % at 9.99 µM. 0.35% of 380,000 active;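 active = drop in luminescence signal, shown as inhibition above about 50% in the replicate tests, limit read from the data, passing the limit was not always enough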;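 also: agonist challenge used bursicon conditioned medium at about half maximal strength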
# TROY NFkB inh: blocks TROY-dependent signaling in reporter cells. Q293 LMP1-TROYcd NF-kB luciferase reporter, 4 h. inhibition, % at 10 µM. 0.98% of 360,000 active. AID 1347056;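 active = compounds whose plate-normalised and pattern-corrected inhibition of the luciferase reporter signal at the single screening dose is 50% or more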
# A number is an active result; i = inactive; nt = no result shown. A selection: hits, their analogues and other compounds. The true share with any hit is near 2.2%.
SMILES,HSP90 refold inh,TWEAK Fn14 block,LGR2 antag,TROY NFkB inh
Cc1c(CCCl)c(Cl)n2c(nc3ccccc32)c1C#N,nt,109,i,i
COc1ccc2c3c(n(C)c2c1)[C@H](CO)N(C(C)=O)CC31CN(C(=O)c2ccccc2)C1,nt,nt,i,nt
O=C(O)c1ccc(N/N=C/c2ccnc3ccccc23)cc1,i,i,i,i
COc1ccccc1NC(=O)N(Cc1cccs1)Cc1cc2cc3c(cc2[nH]c1=O)OCO3,i,67,i,i
O=C(C#Cc1cccc([N+](=O)[O-])c1)c1ccccc1,i,66.3,nt,63.1
COc1ccc2c3c([nH]c2c1)[C@H](CO)N(C(C)=O)CC31CN(Cc2cc(-c3ccccc3)on2)C1,nt,nt,i,nt
CCOC(=O)C1=C(Cn2cnc3ccccc32)NC(=O)NC1c1cc(C)ccc1C (stereo not given),i,i,i,52
CC(C)NC(=O)Nc1cccc2c1O[C@H](CN(C)Cc1ccccc1)[C@@H](C)CN([C@H](C)CO)C2=O,nt,nt,i,nt
O=c1[nH]n(-c2ccc(F)cc2)c2ncccc12,i,i,nt,i
Cc1nnc(N2CCCC(C(=O)Nc3cc(F)ccc3F)C2)c2nn(-c3ccccc3)c(C)c12 (stereo not given),i,i,nt,53.0
CN(C)C(=O)c1cc([N+](=O)[O-])cc([N+](=O)[O-])c1N(C)C,i,107,nt,i
COc1cc(/C=N/NC(=S)Nc2cccc(C(=O)O)c2)ccc1O,i,i,91,i
C[C@@H]1CN([C@@H](C)CO)C(=O)c2cc(NC(=O)CCCCCC(=O)Nc3ccccc3N)ccc2O[C@@H]1CN(C)Cc1ccncc1,nt,nt,i,nt
C[C@H]1CN([C@@H](C)CO)C(=O)Cc2cc(NC(=O)Cc3cn(C)c4ccccc34)ccc2O[C@@H]1CN(C)C(=O)Nc1ccccc1,nt,nt,i,nt
COc1ccc(NC(=O)c2ccc3c(c2)NC(=O)CS3)cc1,nt,i,i,i
COc1ccccc1-c1ccc([C@@H]2[C@@H](CO)N(C(=O)C3CC3)C23CN(C(C)=O)C3)cc1,nt,nt,i,nt
Cc1ccc(C)c(NC2=C(Cl)C(=O)OC2OC(=O)c2ccco2)c1 (stereo not given),i,59,i,i
CS(=O)(=O)N1CCc2cc(-c3csc(NC(=O)Cc4cccs4)n3)ccc21,i,79.9,nt,i
CCN(CC)CCN1C(=O)c2ccccc2NC1c1ccc(F)cc1 (stereo not given),i,i,i,i
CCCNC(=O)[C@H]1[C@H](CO)[C@H]2Cn3c(ccc(-c4ccccc4F)c3=O)[C@H]2N1C(=O)C1CCC1,nt,nt,i,nt
COc1ccc(NC(=O)N[C@@H]2CC[C@H](CCNC(=O)c3cc(Cl)cc(Cl)c3)O[C@H]2CO)cc1,nt,nt,i,nt
C[C@@H]1ON(C)[C@H]2C[C@H]3c4[nH]c5cccc(-c6ccccc6)c5c4CCN3C[C@@H]12,nt,nt,i,nt
C[C@@H]1CN([C@@H](C)CO)S(=O)(=O)c2ccc(-c3ccc(C(=O)N(C)C)cc3)cc2O[C@H]1CN(C)C(=O)C1CCC1,nt,nt,i,nt
C[C@@H]1CN([C@H](C)CO)C(=O)c2cc(C#Cc3ccncc3)cnc2O[C@H]1CN(C)C(=O)c1ccccc1F,nt,nt,i,nt
CCOC(=O)C(=Cc1ccc(Br)cc1)C(=O)OCC,i,59.5,i,i
SMILES,HSP90 refold inh,TWEAK Fn14 block,LGR2 antag,TROY NFkB inh
CO[C@H]1CN(C)C(=O)c2cc(NC(=O)c3ccccc3F)ccc2OC[C@H](C)N(C)C[C@@H]1C,nt,nt,i,nt
Cn1ccnc1SCC(=O)NC12CC3CC(CC(C3)C1)C2,i,i,nt,i
Cc1ccnc(NC(c2ccccn2)c2c(C)[nH]c3ccccc23)c1 (stereo not given),i,i,i,i
COC(=O)c1ccc(Sc2nnnn2-c2ccccc2)c([N+](=O)[O-])c1,i,84.1,nt,i
CCCNC(=O)[C@@H]1[C@@H](CO)[C@@H]2Cn3c(ccc(C4=CCCC4)c3=O)[C@@H]2N1C(=O)CC1CC1,nt,nt,i,nt
COc1cc(/C=C/C(=O)N2CCC=CC2=O)cc(OC)c1OC,nt,91.6,100.1,i
Cc1cccc(C(=O)Oc2ccc(/C=N/NC(=O)c3ccc(O)cc3)cc2)c1,i,i,i,52
Cc1cc(C)n2c(SC(C)C(=O)NC3(C#N)CCCCC3)nnc2n1 (stereo not given),nt,67,i,i
COc1ccccc1NC(=S)N(CCCN(C)C)Cc1cc2cc3c(cc2[nH]c1=O)OCO3,i,i,nt,i
C=CCN1C=CC(=C/C=C(/C#N)C(=O)OCC)C=C1,i,50.5,nt,i
Nc1ccc(-c2cnc(N)c(C(=O)c3cccnc3)n2)cn1,nt,79.2,nt,i
CCN(CC)CCN1C(=O)c2ccccc2NC1c1ccc(N(C)C)cc1 (stereo not given),i,67.8,nt,i
CCCNC(=O)N1CC(=O)N2[C@H](CO)[C@@H](c3ccc(C#Cc4ccc(F)cc4)cc3)[C@@H]2C1,nt,nt,i,nt
CCC(C)c1ccc(NC(=O)COC(=O)CCNC(=O)c2ccco2)cc1 (stereo not given),nt,i,i,i
C/C(=N\Nc1ccc(F)cc1F)c1ccc(N2CCOCC2)cc1,i,i,i,i
Cc1noc(C)c1S(=O)(=O)Nc1ccc2c(c1)C(=O)N([C@@H](C)CO)C[C@H](C)[C@H](CN(C)S(=O)(=O)c1c(C)noc1C)O2,nt,nt,i,nt
CN(C)c1ccc2c(c1)[C@@H]1C[C@H](CC(=O)NCc3ccc(Cl)cc3)O[C@@H](CO)[C@@H]1O2,nt,nt,i,nt
CCOc1cc(/C=C/C(=O)Nc2ccc(C(=O)NCCN(CC)CC)cc2)ccc1OCC(C)C,i,i,103,i
O=C1OCCC1Sc1nnc(-c2ccco2)o1 (stereo not given),i,i,nt,i
COc1cccc(C(=O)CC(=O)C(=O)Nc2ccc(C)cc2Cl)c1,i,91.2,i,i
CC1=NN(C(=O)c2c(Br)cnn2C)C(O)(C(F)(F)F)C1 (stereo not given),i,72,nt,i
O=C(CN1CCOCC1)Nc1nc(-c2ccc3c(c2)CCN3S(=O)(=O)c2ccccc2)cs1,i,52.8,i,i
CCOc1ccccc1NC(=O)c1cccc(NC(=O)c2ccco2)c1,i,88,nt,i
Cc1ccc(-n2nnc(-c3cnc4ccccc4c3)n2)cc1,i,63.3,i,i
Cc1ccc2c(c1C)-c1c(ccc(C)c1C)C(=O)C2=O,nt,86,55,61
SMILES,HSP90 refold inh,TWEAK Fn14 block,LGR2 antag,TROY NFkB inh
COC(=O)[C@@H]1[C@@H](CO)[C@@H]2Cn3c(ccc(/C=C/c4ccccc4)c3=O)[C@@H]2N1C(=O)C1CCCC1,nt,nt,i,nt
Cc1ccc(NC(=O)CN(C(=O)N2CCN(C)CC2)S(=O)(=O)c2ccc(C)cc2)cc1,nt,i,i,55
COc1ccc(C=NNc2ccc(S(=O)(=O)Nc3ccccc3C(=O)O)cc2[N+](=O)[O-])c(OC)c1,nt,i,nt,59
N#C/C(=C\c1coc2ccccc2c1=O)C(N)=S,i,i,i,i
O=C(CSc1nc2ccccc2c(=O)n1NC(=O)Cc1ccccc1)NCc1ccccc1,i,i,nt,i
Nc1c(C(=O)O)cnc2c(-c3ccc(Cl)cc3)cnn12,i,67.4,i,i
CC(=O)c1c(C)[nH]c(C(=O)CSc2nnc(-c3ccccc3)o2)c1C,i,96.1,nt,i
CCC(=O)N(C)C[C@H]1Oc2cc(C#CCN(C)C)ccc2S(=O)(=O)N([C@@H](C)CO)C[C@@H]1C,nt,nt,i,nt
CC(C)NC(=O)N(C)C[C@H]1Oc2ncc(-c3cncnc3)cc2C(=O)N([C@@H](C)CO)C[C@@H]1C,nt,nt,i,nt

# Screening results: PubChem, several laboratories
